NR3A LBD binder – modulators (binders) of human NR3A ligand-binding domain; NR3A LBD differential scanning fluorimetry, Tm shift; 0% = protein alone, 100% = glycine-bound protein; Tm shift relative to glycine control, % at 25 µM; actives 2.5% (n = 340,000); AID 1259313;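 active = melting temperature shift of at least 10% of the positive control shift, at one fixed dose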
Mdm2 MdmX PPI – disrupts the human Mdm2-MdmX interaction | O15151+Q00987 | SaOS-2 split-luciferase Mdm2/MdmX complementation, luminescence | inhibition, % at 8 µM | actives 3% (n = 330,000) | AID 485346;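 active = inhibition of at least 50% at 8 µM in the primary screen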
Target sequence (O15151 whole entry, looked up): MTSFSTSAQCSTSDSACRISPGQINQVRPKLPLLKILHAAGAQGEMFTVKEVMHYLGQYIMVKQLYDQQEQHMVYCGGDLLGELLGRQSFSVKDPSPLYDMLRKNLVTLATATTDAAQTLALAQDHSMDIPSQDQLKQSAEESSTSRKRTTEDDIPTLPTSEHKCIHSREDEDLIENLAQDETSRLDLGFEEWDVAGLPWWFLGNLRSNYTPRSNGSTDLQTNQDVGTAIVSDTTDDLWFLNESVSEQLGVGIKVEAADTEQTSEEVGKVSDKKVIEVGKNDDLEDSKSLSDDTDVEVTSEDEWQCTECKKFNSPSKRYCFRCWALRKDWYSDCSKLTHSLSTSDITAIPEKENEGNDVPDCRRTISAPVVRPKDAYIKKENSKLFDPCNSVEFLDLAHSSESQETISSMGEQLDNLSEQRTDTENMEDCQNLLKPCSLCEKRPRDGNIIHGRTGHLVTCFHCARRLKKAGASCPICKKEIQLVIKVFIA
Target sequence (Q00987 whole entry, looked up): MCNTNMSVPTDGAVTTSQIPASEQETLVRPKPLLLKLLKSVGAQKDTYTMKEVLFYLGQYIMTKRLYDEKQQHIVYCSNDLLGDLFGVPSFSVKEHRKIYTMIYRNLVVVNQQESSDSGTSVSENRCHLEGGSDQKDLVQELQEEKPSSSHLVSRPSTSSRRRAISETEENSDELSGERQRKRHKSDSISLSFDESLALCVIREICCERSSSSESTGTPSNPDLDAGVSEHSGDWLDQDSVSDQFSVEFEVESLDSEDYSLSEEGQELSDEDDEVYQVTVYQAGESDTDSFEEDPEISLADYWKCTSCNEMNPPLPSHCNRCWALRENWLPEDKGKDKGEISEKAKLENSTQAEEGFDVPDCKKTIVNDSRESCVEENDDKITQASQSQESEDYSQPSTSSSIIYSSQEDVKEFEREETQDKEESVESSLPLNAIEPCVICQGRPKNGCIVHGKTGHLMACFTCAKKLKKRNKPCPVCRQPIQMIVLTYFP
Beta apoptosis – beta cell apoptosis inhibition | protection from apoptosis, % (no concentration beside the values) | actives 0.8% (n = 300,000) | INS-1E cytokine-induced death, ATP luminescence, 48 h; percent of positive-control rescue, neutral wells zero;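 active = Every replicate reaches about 75%, or at least half do and their mean reaches it too, limit read from the data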;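 also: higher means more ATP so stronger rescue from cytokine killing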
MPTP block – inhibitors of mitochondrial permeability transition pore | isolated mouse mitochondria, Ca2+ swelling absorbance, 30 min | inhibition, % at 10 µM | actives 1.4% (n = 360,000);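 active = inhibition of 50% or more, scaled per plate between neutral and stimulator controls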
CSC inhib – blocks cancer stem cells; AID 2717; inhibition, % at 7.5 µM; actives 1.1% (n = 300,000); cancer stem cell-like cells viability, luminescence; in the data active = inhibition above about 75%; tested in HMLE shEcad cells
SKKanGAS inh – inhibitors of SKKanGAS S. pyogenes growth in kanamycin (SK-promoter or general growth effect); inhibition, % at 7.5 µM; actives 1.3% (n = 300,000); AID 1662; BacTiter-Glo, 6 h;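 active = mean replicate score, as percent of positive control median, at least 50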;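 also: strain carries kanamycin resistance gene driven by streptokinase promoter and grows in 40 µg/ml kanamycin; loss of luminescence reflects streptokinase promoter inhibition or plain growth inhibition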
Each line names hits and unclear results; the compound was inactive in the other large screens. This is a sample that favours compounds with a hit; in the whole collection about 6.9% have one here.

O=C(COC(=O)c1ccc(NS(=O)(=O)c2cccs2)cc1O)Nc1nc2ccccc2s1	NR3A LBD binder 19
COc1cc(C(=O)NNC(=S)NC(=O)c2ccc(F)cc2)cc(OC)c1OC	SKKanGAS inh 82.7
COCCNC(=O)C1(C)CCCN(C(=O)c2cc(C)on2)C1 (stereo not drawn)	none (no result: NR3A LBD binder, Mdm2 MdmX PPI, Beta apoptosis, CSC inhib, SKKanGAS inh)
COc1ccccc1NS(=O)(=O)c1ccc(N/N=C/c2c(C)nn(-c3ccccc3)c2N2CCCC2)c([N+](=O)[O-])c1	none
C=CCOc1ccc(Cl)cc1-c1noc(-c2csc([C@H]3C[C@H](O)[C@@H](CO)O3)n2)n1	none (no result: NR3A LBD binder, Mdm2 MdmX PPI, Beta apoptosis, CSC inhib, SKKanGAS inh)
CCCOc1ccc(C(=O)CCC(=O)NNC(=O)c2cccs2)cc1	none (no result: SKKanGAS inh)
Cc1nc2ccc(C(=O)N/N=C/c3ccccc3O)cc2[nH]1	none
COc1cccc(C(=O)NC(=S)Nc2ccccc2N2CCCCC2)c1	SKKanGAS inh 65 (no result: Beta apoptosis)
CCN1C[C@@H]2[C@@H]3C(=O)N(C)C(=O)[C@@H]3[C@](Cc3ccccc3)(C1=O)N2C(=O)c1ccc(C(C)(C)C)cc1	none (no result: Mdm2 MdmX PPI, Beta apoptosis, CSC inhib, SKKanGAS inh)
COc1ccc(S(=O)(=O)NC(=O)C2(C)CCN2C(=O)C2(c3ccccc3)CCCC2)cc1 (stereo not drawn)	none (no result: NR3A LBD binder, Mdm2 MdmX PPI, Beta apoptosis, CSC inhib, SKKanGAS inh)
c1ccc(-c2ccc(CNC3CC3)cc2)cc1	none (no result: Mdm2 MdmX PPI)
O=C(O)c1ccccc1-c1ccc(/C=c2\sc3nc4cc(Br)cnc4n3c2=O)o1	NR3A LBD binder 16
C=C(C)C(=O)OCC(O)COc1ccc(C(C)(C)c2ccc(OCC(O)COC(=O)C(=C)C)cc2)cc1 (stereo not drawn)	Beta apoptosis 104
Cc1cc(C)nc(-n2nc(C)cc2Nc2ccccc2)n1	Beta apoptosis 85, SKKanGAS inh 79
COc1ccc(C)cc1NS(=O)(=O)c1ccc(NS(=O)(=O)c2ccc(NC(C)=O)cc2)cc1	none
COc1ccc(S(=O)(=O)/N=C2/C=CC(=O)C(C)=C2C)cc1	none
Cc1ccc(-c2csc(NC(=O)c3cccc(C)c3)c2C(=O)O)cc1	none
CCOC(=O)c1cnc2c(ccc3ccccc32)c1N	none
Cc1cccc2c(C(=O)N3CCN(c4ccccn4)CC3)cc(-c3cccc(Br)c3)nc12	Beta apoptosis 112
CC(C)(C)C1CCc2c(sc(NC(=O)c3ccco3)c2C(N)=O)C1 (stereo not drawn)	none (no result: SKKanGAS inh)
CC1CN(CCC(=O)Nc2ccccc2F)CC(C)O1 (stereo not drawn)	none
CCCc1ccc(-c2cc(C(=O)N/N=C/c3ccc([N+](=O)[O-])o3)c3ccccc3n2)cc1	SKKanGAS inh 96
CCCc1c(C(=O)N/N=C/c2cccnc2)nnn1-c1nonc1N	NR3A LBD binder 32
CC(O)(c1cccnc1)c1nc(-c2cccc(C#N)c2)cs1 (stereo not drawn)	none (no result: NR3A LBD binder, Mdm2 MdmX PPI, Beta apoptosis, CSC inhib, SKKanGAS inh)
Cc1cc2c(NC3CCCCC3)ncnc2s1	none
CC(=O)Nc1cc2c(cc1Cl)-c1ccccc1C2O (stereo not drawn)	none (no result: Mdm2 MdmX PPI, Beta apoptosis, CSC inhib, SKKanGAS inh)
CCCCNC(=O)c1nc(-c2cccnc2)oc1-c1ccc(OC(F)(F)F)cc1	none (no result: NR3A LBD binder, Mdm2 MdmX PPI, Beta apoptosis, CSC inhib, SKKanGAS inh)
Cc1ccc(C(=O)C(C)OC(=O)c2nc(Cl)ccc2Cl)cc1 (stereo not drawn)	none
COCCn1cnc2c1c(=O)n(CC(=O)Nc1cc(C)on1)c(=O)n2Cc1ccccc1	NR3A LBD binder 11
O=S(=O)(c1ccc(F)cc1F)N1CCN(CCO)CC1	NR3A LBD binder 13 (no result: Mdm2 MdmX PPI, Beta apoptosis, CSC inhib, SKKanGAS inh)
Cc1ccc(/C(N)=N/OC(=O)c2ccco2)cc1	none
CCOC(=O)c1ccc(NC(=O)CSc2nc(=O)n3cccc(C)c3n2)cc1	none
O=C(NCc1cccs1)c1nc2c(nnn2Cc2ccccc2Cl)c(=O)[nH]1	CSC inhib 111 (no result: Mdm2 MdmX PPI)
COC(=O)c1ccc(/C=C/C(=O)c2ccc(OC)cc2)cc1	none (no result: CSC inhib)
O=C(N/N=C/c1ccc(C(F)(F)F)cc1)c1ccc(O)cc1	NR3A LBD binder 12 (no result: CSC inhib)
CCOC(=O)C1=C(C)NC(C)=C(C(=O)OCC)C1/C=C/c1ccccc1OC	none
c1ccc2c(c1)nc(Nc1ccc(N3CCCCC3)cc1)c1nncn12	SKKanGAS inh 59
Cc1ccc(SC[C@H](Cc2ccccc2)N2CCN(CCc3ccccc3)CCC2=O)cc1	NR3A LBD binder 19
COc1ccccc1Nc1nc(-c2cccc([N+](=O)[O-])c2)cs1	NR3A LBD binder 33
CN(C)CCCn1c(NC(=O)C2CCCCC2)nc2ccccc21	none
CCCCCCSc1cc(-c2nc3cnccn3c2NCc2ccccc2)ccc1OC	SKKanGAS inh 65 (no result: CSC inhib)
Cc1cccc(-n2[nH]c3c4c(ccc3c2=O)C(=O)c2ccccc2C4=O)c1	SKKanGAS inh 80
Cc1ccc(NNC(=O)c2c(C)noc2C)cc1Cl	CSC inhib 98
O=C1NC[C@@H](Cc2ccc(O)cc2)N(CCc2cc(C(F)(F)F)cc(C(F)(F)F)c2)C1=O	none (no result: NR3A LBD binder, Mdm2 MdmX PPI, Beta apoptosis, CSC inhib, SKKanGAS inh)
COc1ccc(/C=N/OC(=O)Nc2ccc(Cl)cc2)c(OC)c1	NR3A LBD binder 10
S=C(NCCc1ccccc1)Nc1ccc(Nc2ccccc2)cc1	NR3A LBD binder 23, Beta apoptosis 92
C=C(CC[C@@H](O)C(C)(C)O)[C@H]1CC[C@]2(C)[C@@H]1CCC1[C@@]3(C)CCC(=O)C(C)(C)C3CC[C@]12C (stereo partly drawn)	CSC inhib 109 (no result: SKKanGAS inh)
O=C(Cc1ccc(NC2=NC3CS(=O)(=O)CC3S2)cc1)NCc1ccccc1Cl (stereo not drawn)	none (no result: CSC inhib)
Cc1cccc(NC(=O)c2cccnc2)c1	none
COc1cc(NC(=O)C(C)(C)C)c(C(=O)OCC(=O)Nc2cc(C)on2)cc1OC	none (no result: NR3A LBD binder, Mdm2 MdmX PPI, Beta apoptosis, CSC inhib, SKKanGAS inh)
COc1ccccc1C(=O)Nc1ccnn1C1CCN(C/C=C/c2ccccc2)CC1	NR3A LBD binder 13
CC(C)C[C@@H](CSc1ccccc1)N1CCN(CC(C)C)CCC1=O	none
O=C(N/N=C/c1cccc(C(F)(F)F)c1)c1ccc(O)cc1	SKKanGAS inh inconclusive
Cc1c(Cl)ccc2c(C(=O)Nc3cc(C(C)(C)C)on3)cc(-c3ccccn3)nc12	SKKanGAS inh 62 (no result: Beta apoptosis)
CCOC(=O)NC(=O)/C(N=Nc1cc(C)cc(C)c1)=C(\C)O	none (no result: Beta apoptosis)
Cc1csc(=O)n1CCC(=O)OCC(=O)Nc1ccc(F)c(F)c1F	none
COc1cccc(C(=O)Nc2cccc(OCC(=O)c3ccccc3)c2)c1	none (no result: Beta apoptosis)
CCn1ncc(CN2CCCC(CNC(=O)c3ccc(F)cc3)C2)c1C (stereo not drawn)	none
Cn1c(=O)c2c(nc(CN3CCN(C(c4ccccc4)c4ccccc4)CC3)n2CCCO)n(C)c1=O	none
CCCc1c(C(=O)N/N=C/c2c(OC)ccc3ccccc23)nnn1-c1nonc1N	NR3A LBD binder 31
O=C(Nc1cccc(Cl)c1N1CCCC1)c1cccc(-c2cc3ccccc3oc2=O)c1	CSC inhib 84
O=C(N/N=C/c1ccc(OC2CSC2)cc1)c1ccccc1	CSC inhib 88.5
COc1cc(-c2nc3ccc(C)cn3c2NCc2ccccc2)ccc1-c1cccc(Cl)c1	Beta apoptosis 102 (no result: SKKanGAS inh)
O=C1NC[C@H](CC2CCCCC2)N(CCc2cc(C(F)(F)F)cc(C(F)(F)F)c2)C1=O	none (no result: NR3A LBD binder, Mdm2 MdmX PPI, Beta apoptosis, CSC inhib, SKKanGAS inh)
CCCCn1c(NC(=O)CC)c(C#N)c2nc3ccccc3nc21	none
